Measurements: PubChem BioAssay (Tox21)
Results filed as inconclusive are left out. Entries that show only a call come without a potency. Unmarked numbers belong to inactive results. Active and inactive are the calls of the source. The call rests on the fitted dose curve; in most records, active means well fitted activation curve with a large enough effect in the repeat runs; inconclusive means weak or mixed curves; inactive means flat fitted curve, though single readings scatter.

Assay: A CellTox Green Cytotoxicity Assay to monitor cytotoxicity in HEK293 cells - 24 hour (AID 1224875)
Conditions: CellTox Green fluorescence; series mostly up to 76.8 µM
How it was run: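 Seeding of HEK293 cells together with cytotoxicity dye preceded a 5 h incubation at 37 C/5% CO2. Test compounds in DMSO were then added and fluorescence monitored across 40 h.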
Further: nearly all actives have a fitted effect of over 45% in size.
Potency means the concentration at half of the fitted maximal effect.

Row | SMILES | Potency | activity change
1 | CCOC(=O)OC(=O)OCC | inactive | –
2 | C/C=C/C(=O)OCC(C)C | inactive | –
3 | [Cl][Sc]([Cl])[Cl] | inactive | –
4 | COC(=O)c1ccc([N+](=O)[O-])cc1 | inactive | –
5 | CCCCCCCCCCCCS(=O)(=O)Cl | – | -0.292% [at 15.8 µM, hits give high values]
6 | CSc1ccc(O)cc1C | inactive | –
7 | CN(C)CCOc1ccc(/C(=C(/CCCl)c2ccccc2)c2ccccc2)cc1 | 45.8 µM (active) | –
8 | COCCC(=O)OC | inactive | –
9 | COc1cccc(-c2ccc(/C=C\CN3CCCCCC3)cc2Cl)c1 | 48.7 µM (active) | –
10 | CCN(CCC#N)c1ccc(N=Nc2ccc([N+](=O)[O-])cc2)cc1 | inactive | –
11 | Nc1cc([N+](=O)[O-])ccc1Cl | inactive | –
12 | O=c1[nH]cccc1O | inactive | –
13 | CCN(CC)c1ccc(C=O)cc1 | inactive | –
14 | CC(CC(C)(C)C)CC(C)(C)CC(C)(C)C (centres undefined) | inactive | –
15 | CCCCCCCCCC[N+](C)(CCCCCCCCCC)CCC[Si](OC)(OC)OC | 38.9 µM (active) | –
16 | CN1CCN(C)CC1 | inactive | –
17 | NC(=O)C1CO1 (centres undefined) | inactive | –
18 | CC1(C)[C@H](C(=O)OCc2cccc(Oc3ccccc3)c2)[C@@H]1C=C(Cl)Cl | inactive | –
19 | COc1cc2ncnc(Nc3cccc(Cl)c3)c2cc1OC | – | -0.939% [at 15.8 µM, hits give high values]

Row | SMILES | Potency | activity change
20 | CN1CCN(c2ccccc2/C=C2\SCCN(c3ccc(Cl)c(Cl)c3)C2=O)CC1 | 49 µM (active) | –
21 | COc1cc(C(C)C)ccc1C | – | -1.5% [at 15.8 µM, hits give high values]
22 | C1CCSC1 | inactive | –
23 | CCCCCN=C(N)N/N=C/c1c[nH]c2ccc(OC)cc12 | 6.74 µM (active) | –
24 | CCc1cccc(C)c1N(C(=O)CS(=O)(=O)O)C(C)COC (centres undefined) | inactive | –
25 | N#CCCOCCC#N | inactive | –
26 | CCCCCCCCSCc1cc(C)c(O)c(CSCCCCCCCC)c1 | inactive | –
27 | Nc1ccc(F)c([N+](=O)[O-])c1 | inactive | –
28 | CCCCNc1ccc(NCCCC)c2c1C(=O)c1ccccc1C2=O | – | 0.143% [at 15.8 µM, hits give high values]
29 | CCc1c(C)cc(N)c(CC)c1N | inactive | –
30 | C=Cc1ccc(O)c(OC)c1 | inactive | –
31 | Nc1ccc(Oc2cccc(Oc3ccc(N)cc3)c2)cc1 | inactive | –
32 | Nc1ccc(Cl)c([N+](=O)[O-])c1 | inactive | –
33 | CCNc1nc(NC(C)(C)C)nc(OC)n1 | inactive | –
34 | CN1CCN(CCCN2c3ccccc3Sc3ccc(C(F)(F)F)cc32)CC1 | 23.9 µM (active) | –
35 | C=C(C)CCO | inactive | –
36 | O=C(O)CN(CCCN(CC(=O)O)CC(=O)O)CC(=O)O | – | 1.78% [at 15.8 µM, hits give high values]
37 | CN(C[C@@H](CC[N+]12CCC(C3CCCCC3)(CC1)CC2)c1ccc(Cl)c(Cl)c1)C(=O)c1cc(C(F)(F)F)cc(C(F)(F)F)c1 | 24.5 µM (active) | –

Assay: A CellTox Green Cytotoxicity Assay to monitor cytotoxicity in HepG2 cells - 16 hour (AID 1224876)
Conditions: CellTox Green fluorescence; series mostly up to 76.8 µM
How it was run: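 Nonlytic assay: viable cells exclude the dye, so fluorescence scales with cell death. HepG2 at 600 cells/well, compounds added after 5 h, signal read across 40 h.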

Row | SMILES | Potency | cytotoxicity increase
38 | CCOC(=O)OC(=O)OCC | inactive | –
39 | C/C=C/C(=O)OCC(C)C | inactive | –
40 | [Cl][Sc]([Cl])[Cl] | inactive | –
41 | COC(=O)c1ccc([N+](=O)[O-])cc1 | inactive | –
42 | CCCCCCCCCCCCS(=O)(=O)Cl | – | -10.9% [at 15.8 µM]
43 | CSc1ccc(O)cc1C | inactive | –
44 | CN(C)CCOc1ccc(/C(=C(/CCCl)c2ccccc2)c2ccccc2)cc1 | 32.5 µM (active) | –
45 | COCCC(=O)OC | inactive | –
46 | COc1cccc(-c2ccc(/C=C\CN3CCCCCC3)cc2Cl)c1 | 43.4 µM (active) | –
47 | CCN(CCC#N)c1ccc(N=Nc2ccc([N+](=O)[O-])cc2)cc1 | inactive | –
48 | Nc1cc([N+](=O)[O-])ccc1Cl | inactive | –
49 | O=c1[nH]cccc1O | inactive | –
50 | CCN(CC)c1ccc(C=O)cc1 | inactive | –
51 | CC(CC(C)(C)C)CC(C)(C)CC(C)(C)C (centres undefined) | inactive | –
52 | CCCCCCCCCC[N+](C)(CCCCCCCCCC)CCC[Si](OC)(OC)OC | 43.6 µM (active) | –
53 | CN1CCN(C)CC1 | inactive | –
54 | NC(=O)C1CO1 (centres undefined) | inactive | –
55 | CC1(C)[C@H](C(=O)OCc2cccc(Oc3ccccc3)c2)[C@@H]1C=C(Cl)Cl | inactive | –
56 | COc1cc2ncnc(Nc3cccc(Cl)c3)c2cc1OC | – | -17.7% [at 15.8 µM]

Row | SMILES | Potency | cytotoxicity increase
57 | CN1CCN(c2ccccc2/C=C2\SCCN(c3ccc(Cl)c(Cl)c3)C2=O)CC1 | 49 µM (active) | –
58 | COc1cc(C(C)C)ccc1C | – | -12.9% [at 15.8 µM]
59 | C1CCSC1 | inactive | –
60 | CCCCCN=C(N)N/N=C/c1c[nH]c2ccc(OC)cc12 | 6.74 µM (active) | –
61 | CCc1cccc(C)c1N(C(=O)CS(=O)(=O)O)C(C)COC (centres undefined) | inactive | –
62 | N#CCCOCCC#N | inactive | –
63 | CCCCCCCCSCc1cc(C)c(O)c(CSCCCCCCCC)c1 | inactive | –
64 | Nc1ccc(F)c([N+](=O)[O-])c1 | inactive | –
65 | CCCCNc1ccc(NCCCC)c2c1C(=O)c1ccccc1C2=O | – | -0.637% [at 15.8 µM]
66 | CCc1c(C)cc(N)c(CC)c1N | inactive | –
67 | C=Cc1ccc(O)c(OC)c1 | inactive | –
68 | Nc1ccc(Oc2cccc(Oc3ccc(N)cc3)c2)cc1 | inactive | –
69 | Nc1ccc(Cl)c([N+](=O)[O-])c1 | inactive | –
70 | CCNc1nc(NC(C)(C)C)nc(OC)n1 | inactive | –
71 | CN1CCN(CCCN2c3ccccc3Sc3ccc(C(F)(F)F)cc32)CC1 | 23.9 µM (active) | –
72 | C=C(C)CCO | inactive | –
73 | O=C(O)CN(CCCN(CC(=O)O)CC(=O)O)CC(=O)O | – | -15.6% [at 15.8 µM]
74 | CN(C[C@@H](CC[N+]12CCC(C3CCCCC3)(CC1)CC2)c1ccc(Cl)c(Cl)c1)C(=O)c1cc(C(F)(F)F)cc(C(F)(F)F)c1 | 24.5 µM (active) | –
